{"source": "paper PMC4336329", "about": "(PLoS ONE, 2015)", "note": "Among all 310,000 compounds or so, about 2,200 (0.71%) showed an effect of 50% or more. Effects have a minus sign here. Only a selection was taken, and strong results are over-represented in it overall.", "data": [{"target": "human ether-à-go-go-related gene (hERG) potassium channel (human, UniProt Q12809)", "sequence (Q12809 whole entry, looked up)": "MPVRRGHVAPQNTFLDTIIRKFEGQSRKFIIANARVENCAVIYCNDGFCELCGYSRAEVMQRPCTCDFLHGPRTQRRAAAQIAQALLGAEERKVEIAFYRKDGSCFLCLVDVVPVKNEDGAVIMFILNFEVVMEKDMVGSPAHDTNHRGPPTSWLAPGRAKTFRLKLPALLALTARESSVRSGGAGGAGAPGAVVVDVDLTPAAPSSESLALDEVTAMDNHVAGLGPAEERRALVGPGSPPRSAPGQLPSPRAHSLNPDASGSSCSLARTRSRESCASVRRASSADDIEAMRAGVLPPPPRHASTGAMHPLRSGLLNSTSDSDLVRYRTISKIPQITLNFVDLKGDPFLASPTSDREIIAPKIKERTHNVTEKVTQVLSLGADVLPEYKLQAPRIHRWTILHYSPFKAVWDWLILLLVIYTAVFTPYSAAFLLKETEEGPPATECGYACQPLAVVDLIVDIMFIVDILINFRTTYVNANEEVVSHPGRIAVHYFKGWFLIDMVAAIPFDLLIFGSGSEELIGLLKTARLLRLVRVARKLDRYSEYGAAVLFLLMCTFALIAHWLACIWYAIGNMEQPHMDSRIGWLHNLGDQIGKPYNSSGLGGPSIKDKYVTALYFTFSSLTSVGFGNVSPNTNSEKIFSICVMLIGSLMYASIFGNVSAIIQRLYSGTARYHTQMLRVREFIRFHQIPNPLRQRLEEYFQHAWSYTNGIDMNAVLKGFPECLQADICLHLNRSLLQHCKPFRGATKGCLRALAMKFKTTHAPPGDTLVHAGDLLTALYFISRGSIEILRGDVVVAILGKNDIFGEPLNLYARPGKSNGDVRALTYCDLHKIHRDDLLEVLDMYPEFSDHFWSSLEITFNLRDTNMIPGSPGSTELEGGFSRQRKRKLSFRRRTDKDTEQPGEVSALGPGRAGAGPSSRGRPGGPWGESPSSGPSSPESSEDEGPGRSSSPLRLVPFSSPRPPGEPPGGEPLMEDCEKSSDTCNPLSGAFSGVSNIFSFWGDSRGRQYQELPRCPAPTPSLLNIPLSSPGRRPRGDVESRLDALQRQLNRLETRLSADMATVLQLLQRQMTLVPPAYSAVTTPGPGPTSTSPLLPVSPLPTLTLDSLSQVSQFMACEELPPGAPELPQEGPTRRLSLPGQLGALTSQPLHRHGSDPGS", "experiment": "primary screen, population patch clamp on CHO cells stably expressing hERG; higher = less effect of the substance", "units": {"hERG current change (%, negative = inhibition) at 1uM": "%"}, "values": [{"smiles": "CCC(=O)c1ccc(OCC(O)Cn2nc(C)cc2C)cc1", "note": "(stereo not shown)", "hERG current change (%, negative = inhibition) at 1uM": 7.89}, {"smiles": "O=C(O)c1cccc(Nc2ccc([N+](=O)[O-])c3nonc23)c1", "hERG current change (%, negative = inhibition) at 1uM": 2.1}, {"smiles": "CC(C)(C)c1csc(NC(=O)c2c(F)c(F)c(F)c(F)c2F)n1", "hERG current change (%, negative = inhibition) at 1uM": -2.19}, {"smiles": "CC1CC(C)CN(CCOc2ccc(Br)cc2)C1.O=C(O)C(=O)O", "note": "(stereo not shown)", "hERG current change (%, negative = inhibition) at 1uM": -12.4}, {"smiles": "CCN(CC(=O)Nc1ccc(NC(C)=O)cc1)C(=O)COc1ccccc1-c1ccccc1", "hERG current change (%, negative = inhibition) at 1uM": 12}, {"smiles": "O=C(c1cccc([N+](=O)[O-])c1)N1CCN(C/C=C/c2ccccc2)CC1", "hERG current change (%, negative = inhibition) at 1uM": -21}, {"smiles": "Cc1cc(Cl)c2oc(C(=O)N3CCN(c4ccncc4)CC3)c(C)c2c1", "hERG current change (%, negative = inhibition) at 1uM": -83.6}, {"smiles": "COc1ccc(NC(=S)N(CCCN2CCCC2)Cc2cccs2)cc1", "hERG current change (%, negative = inhibition) at 1uM": -7.06}, {"smiles": "Cc1ccc(S(=O)(=O)Nc2cccc(Cl)c2)cc1NC(=O)c1cccnc1", "hERG current change (%, negative = inhibition) at 1uM": 5.21}, {"smiles": "COc1ccc([N+](=O)[O-])cc1NC(=O)CSCc1ccccc1", "hERG current change (%, negative = inhibition) at 1uM": 13.5}, {"smiles": "O=C(CNS(=O)(=O)c1cccc(C(F)(F)F)c1)Nc1ccccc1F", "hERG current change (%, negative = inhibition) at 1uM": -2.49}, {"smiles": "CCOCCCN(C)C1CCN(C(=O)c2oc3ccccc3c2NC(=O)COc2cccc(C)c2)CC1", "hERG current change (%, negative = inhibition) at 1uM": -62.4}, {"smiles": "COc1cccc(CN2CCCC(C(=O)c3ccc4c(c3)OCO4)C2)c1O", "note": "(stereo not shown)", "hERG current change (%, negative = inhibition) at 1uM": -44.6}, {"smiles": "O=C(O)C1CSC(c2ccccc2)N1C(=O)c1ccco1", "note": "(stereo not shown)", "hERG current change (%, negative = inhibition) at 1uM": 10}, {"smiles": "O=C(COc1ccc2ccccc2c1)N1CCN(Cc2ccncc2)CC1.O=C(O)C(=O)O", "hERG current change (%, negative = inhibition) at 1uM": -14.8}, {"smiles": "COc1ccc(CN2CCC(n3nccc3NC(=O)C3CCCC3)CC2)cc1", "hERG current change (%, negative = inhibition) at 1uM": -47.4}, {"smiles": "CCC(C)(C)n1nnnc1C(c1ccc2ncccc2c1)N1CCN2CCCC2C1", "note": "(stereo not shown)", "hERG current change (%, negative = inhibition) at 1uM": 8.16}, {"smiles": "O=[N+]([O-])c1ccc(OCC(O)CN2CCN(c3ccccc3F)CC2)cc1", "note": "(stereo not shown)", "hERG current change (%, negative = inhibition) at 1uM": -77.6}, {"smiles": "COc1ccc(C2CC(=O)n3c(nc4ccccc43)S2)cc1OC", "note": "(stereo not shown)", "hERG current change (%, negative = inhibition) at 1uM": 12.9}, {"smiles": "COc1ccccc1C(=O)Nc1ccnn1C1CCN(C(=O)C(C)(C)C)CC1", "hERG current change (%, negative = inhibition) at 1uM": -6.95}, {"smiles": "COc1cc(/C=C2\\SC(N3CCc4ccccc4C3)=NC2=O)cc(OC)c1OC", "hERG current change (%, negative = inhibition) at 1uM": 5.93}, {"smiles": "Cc1c(C(=O)N2CCN(CCc3ccccn3)CC2)oc2ccc(Cl)cc12", "hERG current change (%, negative = inhibition) at 1uM": -84.6}, {"smiles": "CCOC(=O)C1(CC2CCCCO2)CCN(Cc2nccn2-c2cccc(C)c2)CC1", "note": "(stereo not shown)", "hERG current change (%, negative = inhibition) at 1uM": -1.48}, {"smiles": "N=c1c(C(=O)NCc2ccc3c(c2)OCO3)cc2c(=O)n3ccccc3nc2n1CC1CCCO1", "note": "(stereo not shown)", "hERG current change (%, negative = inhibition) at 1uM": -84.2}, {"smiles": "CCOC(=O)c1nnc(-c2ccccc2)nc1NC", "hERG current change (%, negative = inhibition) at 1uM": 2.74}, {"smiles": "O=C(CSc1nc(-c2ccccc2)cc(=O)[nH]1)Nc1ccc(F)c(F)c1", "hERG current change (%, negative = inhibition) at 1uM": 12.9}, {"smiles": "COCCN(C(=O)CSc1nc2ccccc2c(=O)n1CC(C)C)c1c(N)n(Cc2ccccc2)c(=O)[nH]c1=O", "hERG current change (%, negative = inhibition) at 1uM": 11.8}, {"smiles": "CCOC(=O)C1=C(OCc2ccc(Cl)cc2)C2C=C(C)C=CC2N=C1", "note": "(stereo not shown)", "hERG current change (%, negative = inhibition) at 1uM": -18.1}, {"smiles": "CSc1cccc(CN2CCC(CO)(Cc3cccc(C(F)(F)F)c3)CC2)c1", "hERG current change (%, negative = inhibition) at 1uM": -35.9}, {"smiles": "CCOC(=O)c1c(CSC(=N)N)n(-c2ccccc2)c2cc(Br)c(OC(C)=O)cc12", "hERG current change (%, negative = inhibition) at 1uM": -57.4}, {"smiles": "COCCSc1nc2c(c(=O)[nH]c(=O)n2C)n1Cc1cccc(C)c1", "hERG current change (%, negative = inhibition) at 1uM": -5.69}, {"smiles": "CCOC(=O)N1CCC(NC(=O)C2CCCN(Cc3nc(-c4ccc(CC)cc4)oc3C)C2)CC1", "note": "(stereo not shown)", "hERG current change (%, negative = inhibition) at 1uM": -39.3}, {"smiles": "CCOc1ccc(S(=O)(=O)N2CCC(C(=O)N3CCN(c4ccccc4F)CC3)CC2)cc1C", "hERG current change (%, negative = inhibition) at 1uM": -1.32}, {"smiles": "Cc1ccc(C(=O)N2CCN(c3ccc([N+](=O)[O-])cc3)CC2)o1", "hERG current change (%, negative = inhibition) at 1uM": -79}, {"smiles": "Cc1cccc(N(CC(O)CN2CCCC2)S(=O)(=O)c2ccccc2)c1", "note": "(stereo not shown)", "hERG current change (%, negative = inhibition) at 1uM": -35.3}, {"smiles": "O=C(c1ccc2c(c1)OCO2)C1CCCN(Cc2ccccc2OC(F)F)C1", "note": "(stereo not shown)", "hERG current change (%, negative = inhibition) at 1uM": -16.9}, {"smiles": "Brc1csc(C=Nc2ccc3c(c2)OCCOCCOCCOCCO3)c1", "hERG current change (%, negative = inhibition) at 1uM": -78.1}, {"smiles": "CCOc1ccc(NC(=O)CN(C)C(=O)c2ccc(NC3CC3)c([N+](=O)[O-])c2)cc1OCC", "hERG current change (%, negative = inhibition) at 1uM": -18.3}, {"smiles": "COCCCn1c(SCC(=O)NCc2ccccc2)nc2ccccc2c1=O", "hERG current change (%, negative = inhibition) at 1uM": -8.03}, {"smiles": "CCOc1ccccc1NC(=O)CSc1nc2cccnc2n1C", "hERG current change (%, negative = inhibition) at 1uM": 5.84}, {"smiles": "COc1ccc(CN2CCNC(=O)C2CC(=O)N(C)Cc2nccs2)c(OC)c1", "note": "(stereo not shown)", "hERG current change (%, negative = inhibition) at 1uM": 13.1}, {"smiles": "Cc1ccc(NC(=O)CCn2nc(C)cc2C)c(C)c1", "hERG current change (%, negative = inhibition) at 1uM": 8.75}, {"smiles": "CCN1CCN(C(=O)/C(=C/c2ccco2)NC(=O)c2ccccc2)CC1", "hERG current change (%, negative = inhibition) at 1uM": -57.1}, {"smiles": "CCOC(=O)c1[nH]ncc1CN1CCCC(C(=O)c2cc(Cl)ccc2OC)C1", "note": "(stereo not shown)", "hERG current change (%, negative = inhibition) at 1uM": -29.9}, {"smiles": "CC12CC3CC(C)(C1)CC(C(=O)NNC(=O)c1ccncc1)(C3)C2", "hERG current change (%, negative = inhibition) at 1uM": -7.13}, {"smiles": "CCCn1c(N)c(N(CCOC)C(=O)c2ccc(F)cc2)c(=O)[nH]c1=O", "hERG current change (%, negative = inhibition) at 1uM": 12.9}, {"smiles": "Cc1cc(C)c2c(CN3CCN(Cc4ccc5c(c4)OCO5)CC3)cc(=O)oc2c1C", "hERG current change (%, negative = inhibition) at 1uM": 2.67}, {"smiles": "Cc1cc(NC(=O)CSc2nc3c(c(=O)n2-c2ccccc2)SC(C)C3)no1", "note": "(stereo not shown)", "hERG current change (%, negative = inhibition) at 1uM": -8.78}, {"smiles": "COc1ccc(OCCN2CCOCC2)cc1", "hERG current change (%, negative = inhibition) at 1uM": 20.7}, {"smiles": "CCOc1cc(C2C(C(=O)OCC(C)C)=C(C)N=C3SCCC(=O)N32)ccc1OC(C)=O", "note": "(stereo not shown)", "hERG current change (%, negative = inhibition) at 1uM": -0.245}, {"smiles": "CN1C(=O)/C(=N/OC(=O)c2ccccc2)c2ccccc21", "hERG current change (%, negative = inhibition) at 1uM": -4.57}, {"smiles": "COc1ccc(CCN(C(=O)/C=C/C(=O)O)C2CC(=O)N(c3ccccc3)C2=O)cc1", "note": "(stereo not shown)", "hERG current change (%, negative = inhibition) at 1uM": 8.45}, {"smiles": "N#Cc1ccc(N2CCCNCC2)nc1", "hERG current change (%, negative = inhibition) at 1uM": -90.9}, {"smiles": "Cc1cc2c(cc1C)C(c1ccsc1)CC(=O)N2", "note": "(stereo not shown)", "hERG current change (%, negative = inhibition) at 1uM": 9.06}, {"smiles": "O=C(C1CCN(CCCc2ccccc2)CC1)N(CCc1ccccc1)Cc1ccccc1.O=C(O)C(=O)O", "hERG current change (%, negative = inhibition) at 1uM": -75}]}]}
